From PubChem BioAssay
The list is not random: actives were taken first. Their share in the collection is about 9.8%.
HPGD inh – qHTS Assay for Inhibitors of HPGD (15-Hydroxyprostaglandin Dehydrogenase); 15-hydroxyprostaglandin dehydrogenase [NAD(+)] (Homo sapiens), P15428; purified HPGD, NADH fluorescence kinetic, PGE2 substrate; Potency, µM, actives largely listed as inhibitors; 150,000 tested, 4.3% active; AID 894, 2007
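NADH formation kinetics: reaction with 30 uM PGE2 and 1 mM NAD+ (final), 20 nM enzyme, Tris-HCl pH 8 with Tween 20, after 15 min compound preincubation at room temperature. Fluorescence change, last versus first of five reads.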
ALDH1A1 block – qHTS Assay for Inhibitors of Aldehyde Dehydrogenase 1 (ALDH1A1). Aldehyde dehydrogenase 1A1 (Homo sapiens), P00352. Purified ALDH1A1, NADH fluorescence, propionaldehyde substrate. Potency, µM (doses to about 75.3 µM), most hits filed as inhibitors. 220,000 tested, 7.3% active. AID 1030, 2008
Target sequence (P00352 whole entry, looked up): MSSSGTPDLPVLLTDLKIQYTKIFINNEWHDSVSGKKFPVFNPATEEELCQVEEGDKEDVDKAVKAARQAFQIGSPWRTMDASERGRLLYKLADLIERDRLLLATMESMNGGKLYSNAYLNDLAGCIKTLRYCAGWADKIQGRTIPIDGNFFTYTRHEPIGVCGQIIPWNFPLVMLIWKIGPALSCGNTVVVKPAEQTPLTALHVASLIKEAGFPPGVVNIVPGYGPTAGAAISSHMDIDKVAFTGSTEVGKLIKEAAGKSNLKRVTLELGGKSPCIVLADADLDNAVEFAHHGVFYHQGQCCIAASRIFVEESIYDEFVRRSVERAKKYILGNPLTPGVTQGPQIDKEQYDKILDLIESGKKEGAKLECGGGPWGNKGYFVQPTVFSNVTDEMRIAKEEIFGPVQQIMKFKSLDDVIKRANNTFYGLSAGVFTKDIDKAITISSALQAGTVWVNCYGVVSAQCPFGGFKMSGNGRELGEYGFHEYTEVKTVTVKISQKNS
HttQ103 aggreg – qHTS Multiplex Assay to Identify Dual Action Probes in a Cell Model of Huntington: Aggregate Formation (GFP) | PC12 HttQ103-GFP aggregates, Acumen cytometry, 40 h | Potency, µM (series often up to 46.1 µM), most hits filed as inhibitors | 220,000 tested, 1.1% active | AID 1688, 2009; active means well fitted curve in the direction sought with a large enough effect; inconclusive means small, poorly fitted or top-dose-only effect, or another doubt; inactive means no such curve, though single readings can be large; an effect the other way counts as inactive or inconclusive; further: nearly all actives have a fitted effect of over 60% in size
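Multiplexed with ATP-based cell death, this channel scores GFP aggregates in PC12 cells expressing inducible HTTex1-Q103-GFP. Induction used 100 nM tebufenozide; compounds were tested in concentration series.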
HTT ATP protect – qHTS Multiplex Assay to Identify Dual Action Probes in a Cell Model of Huntington: Cytoprotection (ATP). 230,000 tested, 0.14% active. PC12 HTT-Q103 induced, cytoprotection, ATP luminescence, 40 h. Potency, µM (doses to about 56.4 µM), hits mostly activators; active means well fitted curve in the direction sought with a large enough effect; inconclusive means small, poorly fitted or top-dose-only effect, or another doubt; inactive means no such curve, though single readings can be large; an effect the other way counts as inactive or inconclusive; further: nearly all actives have a fitted effect of over 45% in size
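Stable PC12 Q103-GFP cells in serum-supplemented, phenol red-free DMEM; induction by tebufenozide at 100 nM final; compound dose series; cell viability quantified luminescently from ATP.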
CBFb-RUNX1 inh – qHTS Assay for Compounds Blocking the Interaction Between CBF-beta and RUNX1 for the Treatment of Acute Myeloid Leukemia. 230,000 tested, under 10 active. Potency, µM (series often up to 59.8 µM), actives largely listed as inhibitors. AlphaScreen CBFb-His/RUNX1-biotin binding, biochemical; active means well fitted curve in the direction sought with a large enough effect; inconclusive means small, poorly fitted or top-dose-only effect, or another doubt; inactive means no such curve, though single readings can be large; an effect the other way counts as inactive or inconclusive
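AlphaScreen proximity signal reports loss of binding between His-tagged CBF-beta and biotin-labelled RUNX1, each at 30 nM. Proteins are pre-associated for 20 minutes, compounds added for 15 minutes, then beads for 90 minutes, all at ambient temperature.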
KDM4E inh – qHTS Assay for Inhibitors of Human Jumonji Domain Containing 2E (JMJD2E). JMJD2E catalytic domain, FDH-coupled NADH fluorescence (FDH is formaldehyde dehydrogenase). AID 2147, 2009. Potency, µM (titrated, usually from 57.1 µM), actives largely listed as inhibitors. 230,000 tested, 1.6% active; further: nearly all actives have a fitted effect of over 50% in size
Numbers stand for hits; 0 = inactive; ? = inconclusive; - = no result given; [ ] = dose if it differs, or a comment. Unless noted, the call rests on the fitted dose curve; in most records, active means well fitted inhibition curve with a large enough effect (not every such curve was filed as active); inconclusive means small, poorly fitted or top-dose-only effect, or another doubt; inactive means no such curve, though single readings can be large or run the other way.

SMILES	HPGD inh	ALDH1A1 block	HttQ103 aggreg	HTT ATP protect	CBFb-RUNX1 inh	KDM4E inh
Cc1nn2c(C(F)(F)F)c3c(nc2c1-c1ccccc1)CCC3	-	0	-	-	0	0
O=C(CSc1nc2[nH]ncc2c(=O)n1-c1ccccc1Cl)N1CCCC1	-	32µM	0	0	0	0
CCOC(=O)c1ccc(-n2c(CN3CCOCC3)nc3ccc([N+](=O)[O-])cc3c2=O)cc1	-	?	0	0	0	0
CCCCN1CSC(=S)N(Cc2ccccc2)C1	0	3.5µM	-	0[10 µM]	-	-
O=C(NC1CC2CCC(C1)N2Cc1nnnn1Cc1ccco1)NC12CC3CC(CC(C3)C1)C2 (centres undefined)	0	7.9µM	0	0[10 µM]	0	0
COc1ccc(C(=O)N2CCCC(c3ccccc3)C2)cc1 (centres undefined)	16µM	?	0[9.22 µM]	0	0	0
CCCn1c(SCCc2ccccc2)nc2c1c(=O)[nH]c(=O)n2C	0	?	0	0[10 µM]	0	0
COCCNC(=S)NN(c1ccccc1)c1ccccc1	-	31.6µM	0	0	0	0
Cc1ccsc1C1Nc2ccccc2C(=O)N1O (centres undefined)	17.8µM	0	?	-	0	?
O=C(c1cc(C(=O)N2CCOCC2)c2nc3ccccc3n2c1)c1cc(Cl)cc(Cl)c1O	-	-	0[9.22 µM]	0[10 µM]	0	0
O=C(/C=C/c1ccc(F)cc1)NCc1ccco1	25µM	0	0	0[0.074 µM]	0	0
O=C1C(Cl)=C(NCCN2CCCCC2)C(=O)c2ccccc21	-	0	?	0	0	0
COc1cccc(NC(=O)C(Cc2ccccc2)n2cccc2)c1 (centres undefined)	-	-	0[9.22 µM]	0[10 µM]	0	0
CCCCOc1ccc(C(=O)N/C(=C\c2cccc([N+](=O)[O-])c2)C(=O)OCCC)cc1	0	0	0	0	0	0
CCc1c(C)sc(NC(=O)c2cc(-c3ccco3)on2)c1C#N	?	28µM	0	0	0	?
Cc1oc(-c2ccccc2)cc1C(=O)Nc1ccccc1	0	0	0	0	0	0
O=C(Nn1c(C2CCCCC2)nc2ccccc2c1=O)c1ccc(Cl)c([N+](=O)[O-])c1	0	0	?	0[10 µM]	0	0
O=c1c(-c2ccc(F)cc2)nc2cnc(N3CCOCC3)nc2n1C[C@H]1CCCO1	0	?	-	0	-	-
O=C(CCl)NC1CCCc2ccccc21 (centres undefined)	-	3.2µM	0[9.22 µM]	0[10 µM]	0	0
NNC(=O)c1sc2cc(C(F)(F)F)cnc2c1-c1ccccn1	-	7.1µM	0[9.22 µM]	0[10 µM]	0	0
CCOC(=O)c1ccc(Cl)c(S(=O)(=O)N2CCCC2)c1	-	?	0	0	0	0
O=C(Nc1ccc2ccccc2c1)c1cn(-c2ccccc2)nc1-c1cccs1	?	?	0	0	0	?
COc1cc2c(cc1OC)C(CSc1ccccc1C(=O)O)=NC(C)(C)C2	-	?	-	-	0	?
COc1ccc(N(C(=O)c2cccc([N+](=O)[O-])c2)S(=O)(=O)c2cccs2)cc1	-	25µM	0	0[10 µM]	0	0
CCCCOC1(c2ccccc2)NC(=S)NN=C1c1ccccc1 (centres undefined)	0	0.56µM	0	0[10 µM]	0	0
SMILES	HPGD inh	ALDH1A1 block	HttQ103 aggreg	HTT ATP protect	CBFb-RUNX1 inh	KDM4E inh
CCOC(=O)c1cnc(SC2CC(=O)N(c3ccccc3)C2=O)nc1N (centres undefined)	0	?	0	0	0	0
COc1ccccc1C(=O)Nc1ccc(S(=O)(=O)N2CCc3ccccc32)cc1	0	?	0	0	0	0
CCOc1ccc(-n2nnnc2SCC(=O)NNC(=O)c2ccco2)cc1	-	0	0[9.22 µM]	0[10 µM]	0	0
O=C(c1ccccc1)N1C(=O)C(c2ccccc2)Oc2ccccc21 (centres undefined)	-	-	0[9.22 µM]	0[10 µM]	0	0
COc1ccc2[nH]cc(S(=O)(=O)c3ccc(C(C)C)cc3)c(=O)c2c1	-	0	0	0	0	0
CCN(CC)c1ccc(/C=N/NC(=O)c2ccc([N+](=O)[O-])cc2)cc1	-	28µM	0	0	0	0
C/C(=N\NC(=O)c1ccc(CN2CCc3ccccc3C2)cc1)c1ccccc1O	-	?	10µM	0	0	?
O=C(CCN1C(=O)C2C3CCC(C3)C2C1=O)Nc1ccc([N+](=O)[O-])cc1 (centres undefined)	-	3.5µM	0	0[10 µM]	0	0
Oc1ccc(C(=S)N2CCCCCC2)cc1	?	?	0	0	0	0
O=C(O)c1cccc(SSc2cccc(C(=O)O)c2)c1	4.47µM	0[13.5 µM]	-	0[10 µM]	-	-
O=S(=O)(NNc1nccc(C(F)(F)F)n1)c1cccc(Cl)c1Cl	-	-	0[9.22 µM]	0[10 µM]	0	0
Cc1ccc(NC(=O)COC(=O)CSC(=S)N2CCOCC2)cc1	-	0	0	0	0	0
COc1ccc2nc(SCC(=O)N(C)C3CCCCC3)c(C#N)cc2c1	?	25µM	0	0[10 µM]	0	?
CC(=O)c1ccc(Oc2nc3c(c(=O)n(C)c(=O)n3C)n2C)cc1	-	0	?	?	0	0
CCOc1ccc(-c2nc(CSCC(=O)NC3CCCc4ccccc43)c(C)o2)cc1 (centres undefined)	?	?	?	0[10 µM]	0	?
CN=C(c1ccco1)n1c(=S)nc(-c2ccco2)n(C)c1=S	?	10µM	0[9.22 µM]	0	0	?
CN1CCN(C(=O)/C(=C\c2ccccc2)c2ccccc2)CC1	18µM	0	0	0	0	0
COc1ccccc1CNC(=O)C1CCC(CNc2c(N3CCCCC3)c(=O)c2=O)CC1 (centres undefined)	-	-	0[9.22 µM]	0[10 µM]	0	0
O=C(COc1ccccc1Cl)N1CCN(c2ccc([N+](=O)[O-])c(N3CCCCC3)c2)CC1	0	1.6µM	0	0	0	0
Cc1cccc2c(C(=O)N3CCN(C(=O)c4ccco4)CC3)cc(-c3cccc(Br)c3)nc12	-	?	8.9µM	0[10 µM]	0	?
CC(C)NC(=O)c1onc(CSc2cccc3ccccc23)c1C(=O)O	22µM	?	0	0	0	0
CC(C)=CC1C=C(C)C(C)C2C(=O)NNC(=O)C12 (centres undefined)	0	3.55µM	0	0[10 µM]	0	0
N#Cc1c(NC(=O)C2CC(c3ccccc3Cl)=NO2)sc2c1CCC2 (centres undefined)	?	?	0	0	0	0
Cn1ncc(S(=O)(=O)Cc2ccccc2)c(Cl)c1=O	-	1.1µM	0[9.22 µM]	0[10 µM]	0	0
O=C(NC(=S)N1CCN(c2nc(-c3ccccc3)cs2)CC1)c1cccnc1	0	0	0	-	0	0
